According to PubChem BioAssay (NCI):
This is part of a sample that, as a whole, favours compounds with a hit. Of some 79,000 tested, about 15% had one in any assay. Unmarked numbers belong to inactive results. The source made the active and inactive calls. Cut-off read from the data, not from the text of the source: active = growth inhibition above about 70%; inactive = the rest.

Test: NCI Yeast Anticancer Drug Screen. Data for the bub3 strain (AID 167)
Details: S. cerevisiae bub3 mutant strain, hits give high values
Description: Growth inhibition of yeast strains with defined genetic alterations is measured as a screen for potential anti-cancer activity. Selected strains with alterations in DNA damage repair or cell cycle control were exposed to compounds and growth inhibition was measured relative to vehicle treated controls. The strain used in this assay is bub3

[1] = at 5.0 µM (retest, dose inferred, filed as 0.5)
[2] = at 50.0 µM (retest, dose inferred, filed as 5.0)

Row | Structure (SMILES) | growth inhibition (at 1.2 µM) [%] | growth inhibition (at 3.7 µM) [%] | growth inhibition [1] | growth inhibition (at 11.0 µM) | growth inhibition (at 33.0 µM) | growth inhibition [2] | growth inhibition (at 50.0 µM) | growth inhibition (at 100.0 µM)
1 | CC1(C)CC(=O)C(C(CC(c2ccccc2)c2cc3c(cc2O)OCO3)C2=C(O)CC(C)(C)CC2=O)=C(O)C1 (stereo not given) | -3 | -9 | 74% (active) | -6% | 63% | 99% (active) | 96% (active) | 82% (active)
2 | CC(=O)CC[N+](C)(C)C | 12 | 16 | 20% | 16% | 13% | 14% | -24.3% | 27%
3 | O=C1c2ccccc2C2CCC1c1ccccc12 (stereo not given) | -22 | -30 | -32% | -33% | 33% | 89% (active) | 7.05% | 97% (active)
4 | O=C1C=CC(=Nc2ccc3c(c2)Cc2cc(Cl)ccc2-3)O1 | 4 | 12 | 7% | 96% (active) | 99% (active) | 99% (active) | 99.7% (active) | 97% (active)
5 | Cc1cnccc1N=Nc1ccc(N(C)C)cc1 | 8 | 10 | -33% | 14% | 32% | 69% | 89% (active) | 79% (active)
